From the supplement of paper PMC4380459 come the findings set out here.

In the test the test system is tubulin (bovine brain). The test is described as follows: tubulin polymerization end-point dOD, fold change relative to DMSO vehicle; higher = more polymerization (stabilization). To be noted: 50 µM; 60 min; 37 °C. The method, then: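 In-vitro tubulin polymerization assay (Cytoskeleton HTS kit) with 4 mg/ml bovine brain tubulin in G-PEM buffer and compound at 50 uM (0.5% DMSO). Turbidity was read at 340 nm every minute for 1 h at 37 C. The end-point change in OD (dOD) was converted to % fold change relative to the DMSO vehicle (0%), and runs were scaled using DMSO and Taxol controls. The paper calls >20% an effect, 20-40% weak and >40% strong; positive values mean stabilization, negative values destabilization. Scale: negative = destabilization.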
`Cc1ccc(/C=N\NC(=O)COc2ccccc2Br)c(C)c1`: the “tubulin polymerization end-point dOD” value was -56.5%.

On to `COc1ccc(Br)cc1-c1nc(CN2C(=O)NC(C)(c3ccccc3)C2=O)cs1` (stereo not given), for which the “tubulin polymerization end-point dOD” value came to 88.8%.

In the case of `Cc1cc(C(=O)Nc2nc3cc4c(cc3s2)OCCO4)c2c(C)nn(C)c2n1`, the “tubulin polymerization end-point dOD” value worked out at 28.4%.

On to `O=c1[nH]c(/C=C/c2ccccc2)nc2sc3c(c12)CCCC3`, for which the “tubulin polymerization end-point dOD” value was -32.9%.

For the compound `Cc1ccc2nc(-c3ccc(I)cc3)cn2c1`, the “tubulin polymerization end-point dOD” value is 101%.

Take `O=C(c1cccnc1N1CCCC1)N1CC=C(c2c[nH]c3ccccc23)CC1`: the “tubulin polymerization end-point dOD” value is -49.4%.

Consider `Cc1cc(N2CCN(C(=O)c3c[nH]nc3-c3ccccc3)CC2)nc(C(C)C)n1`, for which the “tubulin polymerization end-point dOD” value is -15.2%.

As to `c1ccc(CCc2nc3c4ccccc4ncn3n2)cc1`, the “tubulin polymerization end-point dOD” value is -31.9%.

Take `O=C1N/C(=N/N=C/c2ccccc2O)SC1Cc1cc(C(F)(F)F)ccc1Cl` (stereo not given): the “tubulin polymerization end-point dOD” value was -23%.

Regarding `O=C(Nc1ccc(CNc2ncnc3cc(Cl)ccc23)cc1)C1CC1`, the “tubulin polymerization end-point dOD” value was 8.64%.

As to `CCc1cc2cc(OC)ccc2nc1SCC(=O)Nc1ccccc1C`, the “tubulin polymerization end-point dOD” value amounted to 104%.

On to `COc1ccccc1-n1c(SCC(=O)Nc2nc(C)cs2)nnc1-c1cccnc1`, for which the “tubulin polymerization end-point dOD” value was -51%.

Regarding `C=CCc1ccccc1OCC(=O)N/N=C\c1ccc(Cl)cc1`, the “tubulin polymerization end-point dOD” value was -25.9%.

For `CC(=O)c1c(C)[nH]c(C(=O)Nc2ccc(N3CCCC3=O)cc2)c1C`, the “tubulin polymerization end-point dOD” value is -9.36%.

`O=c1[nH]c(/C=C\c2ccccc2)nc2ccccc12`: the “tubulin polymerization end-point dOD” value is 40.5%.

For `CCOc1ccc(S(=O)(=O)Nc2cc(Br)c3oc(C)c(C(C)=O)c3c2)cc1`, the “tubulin polymerization end-point dOD” value was -25.4%.

`O=C(Nc1ncc(Cc2ccccc2)s1)c1sc2ccccc2c1Cl`: the “tubulin polymerization end-point dOD” value was -14.2%.

`COc1cc(-c2onc3ccc(Cl)cc23)cc(OC)c1OC`: the “tubulin polymerization end-point dOD” value was 95.2%.

Turning to `COc1ccc2cc(CNc3ncnc4[nH]ncc34)ccc2c1`, the “tubulin polymerization end-point dOD” value was -12.6%.

Consider `Cc1ccc2cc(CN(CC3CCCO3)C(=S)Nc3ccccc3)c(=O)[nH]c2c1` (stereo not given), for which the “tubulin polymerization end-point dOD” value amounted to 0.1%.

Take `CC(=O)N1c2ccc(NC(=O)c3cc4cccc(C)c4nc3C)cc2CC1C` (stereo not given): the “tubulin polymerization end-point dOD” value came to 0.65%.

As to `CN(C)c1ccc(/C=N/NC(=O)c2cccc(F)c2)cc1`, the “tubulin polymerization end-point dOD” value is 27.6%.

For `Cc1ccc(/C=N\NC(=O)c2cccc(Cl)c2)cc1`, the “tubulin polymerization end-point dOD” value was determined as 3.13%.

For `CCc1ccc2nc(SCC(=O)Nc3ccccc3OC)c(C#N)cc2c1`, the “tubulin polymerization end-point dOD” value was -25%.

As for `CCC(C)Cc1c(C)sc2nc(SCc3nnc(C)o3)[nH]c(=O)c12` (stereo not given), the “tubulin polymerization end-point dOD” value was -13.9%.

On to `Cc1cc2cc3c(cc2nc1SCC(=O)Nc1ccccc1Br)OCO3`, for which the “tubulin polymerization end-point dOD” value was -1.3%.

Regarding `COC(=O)Nc1nc2cc(C(=O)c3ccccc3)ccc2[nH]1` [Mebendazole], the “tubulin polymerization end-point dOD” value was determined as 6.22%.

As to `CCc1cc2cc(OC)ccc2nc1SCC(=O)Nc1ccccc1Cl`, the “tubulin polymerization end-point dOD” value was -96.6%.

`Cc1ccc(/C=N/NC(=O)c2c(C)nc3ccc(Cl)cn23)cc1`: the “tubulin polymerization end-point dOD” value was -21.2%.

As for `O=C(NC1=NCCS1)c1sc2cccc(F)c2c1COc1ccccc1`, the “tubulin polymerization end-point dOD” value turned out to be 34.2%.

As for `COc1ccccc1NC(=O)CSc1nnc(-c2cc(OC)c(OC)c(OC)c2)n1C`, the “tubulin polymerization end-point dOD” value was -33.1%.

Take `COc1ccc2cc(CN(Cc3cccs3)C(=O)Nc3ccccc3Cl)c(=O)[nH]c2c1`: the “tubulin polymerization end-point dOD” value is -57.2%.

Turning to `COc1ccc(/C(C)=N/Nc2cc[nH+]c3cc(Cl)ccc23)cc1OC`, the “tubulin polymerization end-point dOD” value was found to be 3.81%.

Turning to `O=C(Nc1ccc(N2CCc3sccc3C2)nc1)c1ccccc1F`, the “tubulin polymerization end-point dOD” value was -40.4%.

Consider `CCc1cc2cc(OC)ccc2nc1SCC(=O)Nc1cc(C)ccc1OC`, for which the “tubulin polymerization end-point dOD” value is -2.45%.

Take `C/C(=N\Nc1cc(-c2ccccc2)nc(C)n1)c1ccc(C)cc1`: the “tubulin polymerization end-point dOD” value is -7.02%.

In the case of `COc1cccc(N2CCN(C(=O)c3cc(C4CC4)nc4ccccc34)CC2)c1`, the “tubulin polymerization end-point dOD” value is -85.1%.

In the case of `Cc1ccc2nc(NC(=O)c3cc(Br)c[nH]3)sc2c1`, the “tubulin polymerization end-point dOD” value was -51.9%.

`O=c1[nH]c(CSc2nnc(C3CC3)n2C2CC2)nc2sc(-c3ccccc3)cc12`: the “tubulin polymerization end-point dOD” value was determined as 31.8%.

With `CC(=O)c1c(C)oc2c1cc(NS(=O)(=O)c1ccc(C)cc1)c1ccccc12`, the “tubulin polymerization end-point dOD” value was -58.9%.
